In all, about 5,500 compounds went through this assay and about 2,000 (36%) were called active. Not shown: some 18% with an inconclusive outcome. No stated cut-off is given here; in the data, active means normalized growth mostly below about 0.91 (no sharp cut-off); inconclusive means no clear call, values can overlap the other calls; inactive means mostly above about 0.92. This is one part of the list.
Assay: chemical genetic growth profiling, strain panel (AID 1159580);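 further: tested at 20 µM; growth read once vehicle control cultures reached saturation at 30 °C; 1 = growth at the plate median or of vehicle wells; lower values mean less growth of the strain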
Details: growth OD

Measured: normalized growth

O=C(O)[C@H](O)[C@@](O)(Cc1ccc(O)cc1)C(=O)O
inactive: S. cerevisiae deletion strains, locus YJR066W, strain TOR1, active compounds read low 0.995 | S. cerevisiae deletion strains, locus YJR075W, strain HOC1, active compounds read low 1.03 | S. cerevisiae deletion strains, locus YKL009W, strain mrt4, active compounds read low 1.07 | S. cerevisiae deletion strains, locus YKL068W, active compounds read low 1 | S. cerevisiae deletion strains, locus YKL085W, strain MDH1 (second series), active compounds read low 1.02 | S. cerevisiae deletion strains, locus YKL085W, strain MDH1, active compounds read low 1.02 | S. cerevisiae deletion strains, locus YKL160W, strain elf1, active compounds read low 1.01 | S. cerevisiae deletion strains, locus YKL190W, strain CNB1, active compounds read low 1.02 | S. cerevisiae deletion strains, locus YKR001C, strain vps1, active compounds read low 1.02 | S. cerevisiae deletion strains, locus YKR026C, strain gcn3, active compounds read low 1 | S. cerevisiae deletion strains, locus YKR091W, strain srl3, active compounds read low 1 | S. cerevisiae deletion strains, locus YLL001W, strain dnm1, active compounds read low 1.03 | S. cerevisiae deletion strains, locus YLL026W, active compounds read low 1 | S. cerevisiae deletion strains, locus YLL041C, strain sdh2, active compounds read low 1 | S. cerevisiae deletion strains, locus YLR027C, strain aat2, active compounds read low 1.01 | S. cerevisiae deletion strains, locus YLR039C, strain RIC1, active compounds read low 1.13 | S. cerevisiae deletion strains, locus YLR058C, strain SHM2, active compounds read low 1.04 | S. cerevisiae deletion strains, locus YLR102C, strain apc9, active compounds read low 0.994 | S. cerevisiae deletion strains, locus YLR113W, strain HOG1, active compounds read low 1 | S. cerevisiae deletion strains, locus YLR221C, strain rsa3, active compounds read low 1.03 | S. cerevisiae deletion strains, locus YLR258W, strain gsy2, active compounds read low 1.01 | S. cerevisiae deletion strains, locus YLR262C, strain YPT6 (second series), active compounds read low 1.03 | S. cerevisiae deletion strains, locus YLR268W, strain sec22, active compounds read low 1.04 | S. cerevisiae deletion strains, locus YLR320W, strain mms22, active compounds read low 1.03 | S. cerevisiae deletion strains, locus YLR330W, strain CHS5, active compounds read low 1.02 | S. cerevisiae deletion strains, locus YLR342W, strain FKS1 (second series), active compounds read low 1.09 | S. cerevisiae deletion strains, locus YLR342W, strain FKS1, active compounds read low 1.01 | S. cerevisiae deletion strains, locus YLR357W, strain rsc2, active compounds read low 1.01 | S. cerevisiae deletion strains, locus YLR370C, strain arc18, active compounds read low 1.01 | S. cerevisiae deletion strains, locus YLR371W, strain rom2, active compounds read low 1 | S. cerevisiae deletion strains, locus YLR384C, strain iki3, active compounds read low 1.01 | S. cerevisiae deletion strains, locus YLR418C, strain cdc73, active compounds read low 1.01 | S. cerevisiae deletion strains, locus YML016C, strain PPZ1, active compounds read low 1.01 | S. cerevisiae deletion strains, locus YML032C, strain rad52, active compounds read low 1.01 | S. cerevisiae deletion strains, locus YML120C, strain ndi1, active compounds read low 1 | S. cerevisiae deletion strains, locus YML124C, strain tub3, active compounds read low 1.01 | S. cerevisiae deletion strains, locus YMR058W, strain fet3, active compounds read low 1.02 | S. cerevisiae deletion strains, locus YMR078C, strain ctf18, active compounds read low 0.982 | S. cerevisiae deletion strains, locus YMR125W, strain sto1, active compounds read low 1.01 | S. cerevisiae deletion strains, locus YMR129W, active compounds read low 1.01 | S. cerevisiae deletion strains, locus YMR205C, strain PFK2, active compounds read low 1.02 | S. cerevisiae deletion strains, locus YMR223W, strain ubp8, active compounds read low 1.01 | S. cerevisiae deletion strains, locus YMR231W, strain pep5, active compounds read low 0.998 | S. cerevisiae deletion strains, locus YMR263W, strain SAP30, active compounds read low 1.02 | S. cerevisiae deletion strains, locus YMR307W, strain GAS1, active compounds read low 1.04 | S. cerevisiae deletion strains, locus YNL067W, strain RPL9B, active compounds read low 1.02 | S. cerevisiae deletion strains, locus YNL071W, strain lat1, active compounds read low 1.01 | S. cerevisiae deletion strains, locus YNL153C, strain GIM3, active compounds read low 1.02 | S. cerevisiae deletion strains, locus YNL183C, strain NPR1, active compounds read low 1.01 | S. cerevisiae deletion strains, locus YNL209W, strain ssb2, active compounds read low 1 | S. cerevisiae deletion strains, locus YNL233W, strain BNI4, active compounds read low 1.04 | S. cerevisiae deletion strains, locus YNL248C, strain rpa49, active compounds read low 1 | S. cerevisiae deletion strains, locus YNL250W, strain rad50, active compounds read low 1.01 | S. cerevisiae deletion strains, locus YNL271C, strain bni1, active compounds read low 1.01 | S. cerevisiae deletion strains, locus YNL298W, strain CLA4, active compounds read low 0.987 | S. cerevisiae deletion strains, locus YNL307C, strain MCK1, active compounds read low 0.987 | S. cerevisiae deletion strains, locus YNL322C, strain KRE1 (second series), active compounds read low 1.01 | S. cerevisiae deletion strains, locus YNR049C, strain mso1, active compounds read low 1 | S. cerevisiae deletion strains, locus YNR052C, strain pop2, active compounds read low 0.995 | S. cerevisiae deletion strains, locus YOL006C, strain TOP1, active compounds read low 1.25 | S. cerevisiae deletion strains, locus YOL012C, strain htz1 0.973 | S. cerevisiae deletion strains, locus YOL147C, strain pex11, active compounds read low 1 | S. cerevisiae deletion strains, locus YOR001W, strain rrp6, active compounds read low 0.986 | S. cerevisiae deletion strains, locus YOR061W, strain CKA2, active compounds read low 1.04 | S. cerevisiae deletion strains, locus YOR069W, strain VPS5, active compounds read low 1.01 | S. cerevisiae deletion strains, locus YOR070C, strain gyp1, active compounds read low 1.02 | S. cerevisiae deletion strains, locus YOR080W, strain dia2, active compounds read low 1.01 | S. cerevisiae deletion strains, locus YOR083W, strain WHI5, active compounds read low 1.03 | S. cerevisiae deletion strains, locus YOR106W, strain vam3, active compounds read low 1.01 | S. cerevisiae deletion strains, locus YOR136W, strain idh2, active compounds read low 1.01 | S. cerevisiae deletion strains, locus YOR144C, strain elg1, active compounds read low 1 | S. cerevisiae deletion strains, locus YOR184W, strain ser1, active compounds read low 1.04 | S. cerevisiae deletion strains, locus YOR231W, strain MKK1, active compounds read low 1.02 | S. cerevisiae deletion strains, locus YOR265W, strain rbl2, active compounds read low 1 | S. cerevisiae deletion strains, locus YOR270C, strain vph1, active compounds read low 1.05 | S. cerevisiae deletion strains, locus YOR290C, strain snf2, active compounds read low 1.01 | S. cerevisiae deletion strains, locus YOR316C, strain cot1, active compounds read low 1 | S. cerevisiae deletion strains, locus YPL051W, strain arl3, active compounds read low 1.05 | S. cerevisiae deletion strains, locus YPL078C, strain atp4, active compounds read low 1.01 | S. cerevisiae deletion strains, locus YPL106C, strain sse1, active compounds read low 1.01 | S. cerevisiae deletion strains, locus YPL240C, strain hsp82, active compounds read low 1.01 | S. cerevisiae deletion strains, locus YPL241C, strain CIN2, active compounds read low 1.01 | S. cerevisiae deletion strains, locus YPL256C, strain CLN2, active compounds read low 0.993 | S. cerevisiae deletion strains, locus YPR119W, strain clb2, active compounds read low 1 | S. cerevisiae deletion strains, locus YPR141C, strain kar3, active compounds read low 1 | S. cerevisiae deletion strains, locus YPR163C, strain tif3, active compounds read low 0.992 | S. cerevisiae deletion strains, locus YPR167C, strain met16, active compounds read low 1.01 | S. cerevisiae deletion strains, strain wtn01, active compounds read low 1.02 | S. cerevisiae strains, strain wild type, active compounds read low 1.03

Source: PubChem BioAssay AID1159580 (chemical genetic matrix, 2015)
